Laboratory results as given in PubChem BioAssay AID1625 (Sanford-Burnham Center for Chemical Genomics, 2009).
Hit rate of the full screen: of about 190,000 compounds, about 570 (0.3%) were called active.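 Rule for the calls: active = z-score above 3 at 5 µM with at least 500 cells counted in the well; inconclusive = wells under 500 cells, flagged as cytotoxic or low count; inactive = the rest.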 For the sample, actives were picked, then their nearest neighbours and some compounds at random.

Assay: up-regulation of insulin promoter-GFP reporter – imaging, high-content screening, mouse beta cells (AID 1625);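 for cell count: total cells summed across four imaged fields per well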
Conditions: MIN6 insulin promoter-GFP reporter, at 5 µM; cell count: measured here: cytotoxicity, nuclei count; z-score: stronger effect = higher value

Q: For CCc1nnc(NC(=O)Cc2cccs2)s1, which cell count is on record?
A: 1560 cells

Q: What about the z-score of the same compound?
A: 0.7 (inactive)

Q: Which results are given for S=c1[nH]nc(-c2cccs2)n1/N=C/c1cn(-c2ccccc2)nc1-c1ccc(Cl)cc1?
A: cell count: 941 cells; z-score: -0.14 (inactive)

Q: Which cell count does the source give for O=C(CCCN1C(=O)/C(=C\c2ccccc2)SC1=S)Nc1ccccc1O here?
A: 1110 cells

Q: And the z-score?
A: -1.05 (inactive)

Q: Which cell count does the source give for Cc1ccc(CNC(=O)CC2Sc3ccccc3NC2=O)cc1 (stereo unspecified) here?
A: 1420 cells

Q: And the z-score?
A: -0.57 (inactive)

Q: What does the source list for c1ccc(Nc2nc(N3CCOCC3)c3ccccc3n2)cc1?
A: cell count: 637 cells; z-score: -1.26 (inactive)

Q: With CC1Cc2ccccc2N1S(=O)(=O)c1ccc(Cl)nc1 (stereo unspecified) as the compound, how does the cell count read?
A: 1130 cells

Q: What about the z-score of the same compound?
A: 0.1 (inactive)

Q: Which results are given for O=C(Cc1cccs1)Nc1nnc(C2CC2)s1?
A: cell count: 1650 cells; z-score: 1.57 (inactive)

Q: For O=C1CCCC(O)=C1C=NCCc1ccccc1, which cell count is on record?
A: 1000 cells

Q: And the z-score?
A: 3.02 (active)

Q: Which cell count does the source give for COC(=O)c1sccc1NC(=O)c1cc(OC)c(OC)c(OC)c1 here?
A: 1440 cells

Q: What about the z-score of the same compound?
A: 3.71 (active)

Q: What does the source list for Cc1nn(-c2ccccc2)c(Cl)c1C(=O)Nc1ccccc1?
A: cell count: 1480 cells; z-score: -0.05 (inactive)

Q: For S=C(NCCc1ccccc1)N1CCn2cccc2C1c1ccncc1 (stereo unspecified), which cell count is on record?
A: 1320 cells

Q: What about the z-score of the same compound?
A: 0.43 (inactive)

Q: For COC(=O)c1sccc1NC(=O)c1csc2c1CCCC2, which cell count is on record?
A: 1260 cells

Q: And the z-score?
A: -0.75 (inactive)

Q: For N#C/C(=C/c1ccc(-c2ccccc2[N+](=O)[O-])o1)C(=O)NCCN1CCCCC1, which cell count is on record?
A: 1040 cells

Q: And the z-score?
A: 0.44 (inactive)

Q: What does the source list for O=C1CN(C(=O)COC(=O)c2cnc(Cl)c(Cl)c2)c2ccccc2N1?
A: cell count: 1340 cells; z-score: 0.22 (inactive)

Q: Which results are given for COc1ccc(OC)c(CNC(=O)c2cc(=O)[nH]c3ccc(S(=O)(=O)N4CCCC4)cc23)c1?
A: cell count: 1540 cells; z-score: -0.29 (inactive)

Q: Which results are given for O=C(CCCN1C(=O)/C(=C/c2ccccc2)SC1=S)Nc1ccc(O)cc1?
A: cell count: 1550 cells; z-score: -0.31 (inactive)

Q: What does the source list for Cc1cc2nc(C(F)(F)F)cc(-c3cccs3)n2n1?
A: cell count: 1200 cells; z-score: -0.13 (inactive)

Q: Which cell count does the source give for CCOc1ccc(NC(=S)N2CCC(N(C)CC3CCCO3)CC2)cc1 (stereo unspecified) here?
A: 1410 cells

Q: And the z-score?
A: 3.59 (active)

Q: For O=C(Nc1ccccc1)O/N=C1/CCCc2occc21, which cell count is on record?
A: 985 cells

Q: What about the z-score of the same compound?
A: -0.24 (inactive)

Q: Which results are given for COc1ccc(OC)c(-c2csc(NC(=O)C3=NNC(=O)CC3)n2)c1?
A: cell count: 1110 cells; z-score: 1.47 (inactive)

Q: For Cc1ccc(Oc2nc(-c3ccccn3)nc3ccccc23)cc1, which cell count is on record?
A: 1010 cells

Q: What about the z-score of the same compound?
A: -0.89 (inactive)

Q: Which cell count does the source give for NNC(=O)c1oc2nc(-c3ccccc3)cc(-c3ccco3)c2c1N here?
A: 1010 cells

Q: What about the z-score of the same compound?
A: 1.58 (inactive)

Q: Which cell count does the source give for Nc1nnc(SCn2nnc3ccccc3c2=O)s1 here?
A: 1620 cells

Q: What about the z-score of the same compound?
A: 0.07 (inactive)

Q: For O=c1c2cc(-c3ccccc3)sc2nc2n1N=C(c1cccs1)CS2, which cell count is on record?
A: 940 cells

Q: And the z-score?
A: 0.28 (inactive)

Q: Which cell count does the source give for Cn1nc(C(C)(C)C)c([N+](=O)[O-])c1C(N)=O here?
A: 1080 cells

Q: And the z-score?
A: -0.1 (inactive)

Q: With CNC(=S)NNC(=O)c1oc2nc(-c3ccccc3)cc(-c3ccco3)c2c1N as the compound, how does the cell count read?
A: 871 cells

Q: And the z-score?
A: 3.41 (active)

Q: Which cell count does the source give for N#CCCCn1c(O)c(N=NC(=O)C(O)c2ccccc2)c2ccccc21 (stereo unspecified) here?
A: 1150 cells

Q: And the z-score?
A: 0.15 (inactive)

Q: Which cell count does the source give for CCc1nnc(NC(=O)CCC(=O)O)s1 here?
A: 879 cells

Q: And the z-score?
A: -0.23 (inactive)

Q: For CCCCNC(=O)c1onc(CSc2cccc(OC)c2)c1C(=O)O, which cell count is on record?
A: 1420 cells

Q: What about the z-score of the same compound?
A: -0.14 (inactive)

Q: For COCc1cc(=O)[nH]c(SC)n1, which cell count is on record?
A: 1140 cells

Q: What about the z-score of the same compound?
A: -0.01 (inactive)

Q: For C=CCNC(=S)N1CCN(CCN=Cc2c(C)[nH]n(-c3ccc([N+](=O)[O-])cc3)c2=O)CC1, which cell count is on record?
A: 1470 cells

Q: And the z-score?
A: 1.08 (inactive)

Q: For COC(=O)c1sccc1NC(=O)COc1ccc(Cl)cc1, which cell count is on record?
A: 2220 cells

Q: What about the z-score of the same compound?
A: -0.38 (inactive)

Q: With CC(C)CNC(=O)C(=O)NCc1ccccc1 as the compound, how does the cell count read?
A: 1620 cells

Q: What about the z-score of the same compound?
A: -0.28 (inactive)

Q: With CCOCCCN(C(=O)Cn1nnc(-c2ccc(OC)c(OC)c2)n1)C(CC)C(=O)NC1CCCC1 (stereo unspecified) as the compound, how does the cell count read?
A: 1200 cells

Q: What about the z-score of the same compound?
A: 1.26 (inactive)

Q: Which results are given for CC(C)OP(=O)(OC(C)C)C(Nc1ccccc1)c1cccc([N+](=O)[O-])c1 (stereo unspecified)?
A: cell count: 992 cells; z-score: -0.35 (inactive)

Q: Which cell count does the source give for CC(=O)Nc1ccc(NC(=O)COc2ccc(S(=O)(=O)NC(C)c3ccccc3)cc2)cc1 (stereo unspecified) here?
A: 1520 cells

Q: What about the z-score of the same compound?
A: -0.4 (inactive)

Q: Which cell count does the source give for O=C(O)C#Cc1cccc2ccccc12 here?
A: 952 cells

Q: What about the z-score of the same compound?
A: -0.45 (inactive)

Q: Which cell count does the source give for Cc1cccc2cc3c(N)c(C(=O)N4CCCc5ccccc54)sc3nc12 here?
A: 725 cells

Q: And the z-score?
A: 6.25 (active)

Q: For O=C(O)C(c1ccccc1)C1(O)CCCCC1 (stereo unspecified), which cell count is on record?
A: 1390 cells

Q: And the z-score?
A: 0.43 (inactive)

Q: For COCCNC(=O)c1onc(CSc2cccc(C)c2)c1C(=O)O, which cell count is on record?
A: 1620 cells

Q: What about the z-score of the same compound?
A: 3.82 (active)

Q: With CCc1nnc(NC(=O)CCC(=O)NCc2ccccc2OC)s1 as the compound, how does the cell count read?
A: 1600 cells

Q: What about the z-score of the same compound?
A: 4.05 (active)

Q: What does the source list for COc1ccc(C2C(C(=O)Nc3ccccc3OC)=C(C)Nc3nnnn32)c(OC)c1 (stereo unspecified)?
A: cell count: 1590 cells; z-score: 0.06 (inactive)

Q: Which cell count does the source give for Cc1ccc(OCC(=O)Nc2nnc(-c3ccco3)s2)cc1 here?
A: 1050 cells

Q: What about the z-score of the same compound?
A: -0.23 (inactive)

Q: Which results are given for CC(C)c1nc(SCC(=O)NC(=O)NC(C)(C)C)n[nH]1?
A: cell count: 976 cells; z-score: -0.03 (inactive)

Q: With COc1ccccc1N1CCN(C(=O)CSc2ncnc3c2cnn3-c2ccc(C)c(C)c2)CC1 as the compound, how does the cell count read?
A: 959 cells

Q: And the z-score?
A: -0.23 (inactive)

Q: Which results are given for Cc1oc(-c2ccccc2F)nc1CS(=O)(=O)CC(=O)NCCCN(C)C1CCCCC1?
A: cell count: 1560 cells; z-score: 0.14 (inactive)

Q: With COc1ccc(Nc2cc(=O)n(-c3ccccc3)c3c2c(=O)n(C)c(=O)n3C)cc1 as the compound, how does the cell count read?
A: 991 cells

Q: What about the z-score of the same compound?
A: 0.04 (inactive)

Q: What does the source list for CCc1ccc(NC(=O)N[C@H](C(=O)O)C(C)CC)cc1 (stereo partly specified)?
A: cell count: 978 cells; z-score: 0.03 (inactive)

Q: With O=C(CS(=O)(=O)Cc1ccccc1)NCC1CCCO1 (stereo unspecified) as the compound, how does the cell count read?
A: 1220 cells

Q: And the z-score?
A: -0.17 (inactive)

Q: With CC(C)NC(=O)/C(C#N)=C\c1ccc(N(C)C)c(Br)c1 as the compound, how does the cell count read?
A: 1460 cells

Q: What about the z-score of the same compound?
A: 0.33 (inactive)

Q: With COc1ccc(NS(=O)(=O)c2ccc(Oc3c(C#N)cccc3C#N)cc2)cc1 as the compound, how does the cell count read?
A: 558 cells

Q: What about the z-score of the same compound?
A: -2.43 (inactive)

Q: Which results are given for Cc1cc2c(c(=O)n1Cc1ccco1)C(c1ccccc1)C(C#N)=C(N)O2 (stereo unspecified)?
A: cell count: 961 cells; z-score: -0.43 (inactive)

Q: Which cell count does the source give for CS(=O)(=O)c1ccc2nnn(OCC(=O)Nc3cccc(C#N)c3)c2c1 here?
A: 1340 cells

Q: And the z-score?
A: -0.14 (inactive)
